Records with an inconclusive call do not appear. Activity calls are given as the source filed them.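 The calls were made as follows, unless noted: active = efflux inhibition above 0.42, the validation set average plus 4 SD; inconclusive = no clear call, values can overlap the other calls; inactive = the rest.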

Data on seven compounds can be found in PubChem BioAssay.

Assay [1] is described as follows: rapamycin-like changes in RPL19A-GFP expression – cell-based, S. cerevisiae, multiplex flow cytometry, primary screen (AID 1862; in the data active = percent of DMSO control GFP below about 86%;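 also: lower values mimic rapamycin by blocking the RPL19A rise seen in DMSO cells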). The following applies: S. cerevisiae RPL19A-GFP strain, flow cytometry fluorescence, 3 h; at 10 µM; stronger effect = lower value. In general terms: Flow cytometry measures light scatter and fluorescence of single cells or particles in a stream.

Assay [2] is described as follows: TOR pathway GLN3 branch reporter MEP2-GFP changes – S. cerevisiae, multiplex flow cytometry, primary screen (AID 1867;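 active = GFP response, as percent of the DMSO control, above the screen-wide mean plus 3 SD, about 139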;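 also: median GFP channel fluorescence of barcode-gated MEP2-GFP cells measured by flow cytometry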). The settings on record: S. cerevisiae MEP2-GFP strain, 3 h, at 10 µM, stronger effect = higher value, 100% means same as DMSO wells.
The nature of assay [3]: TOR pathway RTG branch CIT2 reporter changes – S. cerevisiae, GFP fusion, multiplex flow cytometry, primary screen (AID 1870;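 active = percent response above a set limit, the screen-wide mean plus 3 SD, cut at about 130% in these data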;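 also: barcoded CIT2-GFP strain pooled with four other GFP strains with rapamycin as positive control; median GFP fluorescence per well over plate mean of DMSO wells so 100% = DMSO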). The settings on record: S. cerevisiae CIT2-GFP expression, 3 h, at 10 µM, stronger effect = higher value.
A short description of assay [4]: TOR pathway LAP4-GFP level changes – S. cerevisiae, multiplex flow cytometry, primary screen (AID 1873;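 active = GFP signal, as percent of the solvent control, above the screen mean plus 3 SD, about 149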). The settings on record: S. cerevisiae LAP4-GFP expression, 3 h, at 10 µM, stronger effect = higher value.
The nature of assay [5]: yeast AGP1-GFP level changes, GLN3 branch – cell-based, multiplex flow cytometry, S. cerevisiae, primary screen (AID 1887;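 active = GFP signal above the screen-wide mean plus 3 SD, that is over about 124.5% of the solvent control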;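 also: AGP1-GFP fusion strain of S. cerevisiae within a five-strain barcoded multiplex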). The following applies: 3 h, at 10 µM, stronger effect = higher value.
Assay [6] in a line: reduced mouse 2C T cell binding to pMHC/ICAM-1 vesicles – MLPCN validation set, flow cytometry, LFA-1/ICAM-1 modulator project, pilot screen (AID 2523;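 active = response below a set limit, under 55% cells CD8-positive and vesicle-bound, and CD8 cells' 90th-percentile brightness under 279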;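 as to vesicle binding response: mean PE anti-B7-1 fluorescence of CD8+ cells relative to row control; 100% = QL9-loaded vesicles with DMSO vehicle in the same plate row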). The following applies: 2C mouse CD8+ T cells, at 7 µM, stronger effect = lower value; double positive events: measured here: CD8+/vesicle+ event percentage.
The target of assay [7] is Integrin beta-1 (Homo sapiens) + Integrin alpha-4 (Homo sapiens) (UniProt P13612+P05556). Briefly: alpha4beta1 integrin LIBS antibody binding reduction – U937 cells, HUTS-21 mAb, flow cytometry, validation set, VLA-4 allosteric modulator project, pilot screen (AID 2674;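 active = inhibition above 50%, about 3 SD of the validation set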;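 also: antibody binding induced by the VLA-4 ligand LDV present at three times its Kd; 0% = LDV ligand with antibody and no compound and 100% = antibody without LDV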). The settings on record: HUTS-21 LIBS mAb binding, at 6.7 µM, stronger effect = higher value, binding induced by LDV ligand.
Chain of Integrin beta-1 (Homo sapiens) + Integrin alpha-4 (Homo sapiens) (P05556 whole entry, looked up): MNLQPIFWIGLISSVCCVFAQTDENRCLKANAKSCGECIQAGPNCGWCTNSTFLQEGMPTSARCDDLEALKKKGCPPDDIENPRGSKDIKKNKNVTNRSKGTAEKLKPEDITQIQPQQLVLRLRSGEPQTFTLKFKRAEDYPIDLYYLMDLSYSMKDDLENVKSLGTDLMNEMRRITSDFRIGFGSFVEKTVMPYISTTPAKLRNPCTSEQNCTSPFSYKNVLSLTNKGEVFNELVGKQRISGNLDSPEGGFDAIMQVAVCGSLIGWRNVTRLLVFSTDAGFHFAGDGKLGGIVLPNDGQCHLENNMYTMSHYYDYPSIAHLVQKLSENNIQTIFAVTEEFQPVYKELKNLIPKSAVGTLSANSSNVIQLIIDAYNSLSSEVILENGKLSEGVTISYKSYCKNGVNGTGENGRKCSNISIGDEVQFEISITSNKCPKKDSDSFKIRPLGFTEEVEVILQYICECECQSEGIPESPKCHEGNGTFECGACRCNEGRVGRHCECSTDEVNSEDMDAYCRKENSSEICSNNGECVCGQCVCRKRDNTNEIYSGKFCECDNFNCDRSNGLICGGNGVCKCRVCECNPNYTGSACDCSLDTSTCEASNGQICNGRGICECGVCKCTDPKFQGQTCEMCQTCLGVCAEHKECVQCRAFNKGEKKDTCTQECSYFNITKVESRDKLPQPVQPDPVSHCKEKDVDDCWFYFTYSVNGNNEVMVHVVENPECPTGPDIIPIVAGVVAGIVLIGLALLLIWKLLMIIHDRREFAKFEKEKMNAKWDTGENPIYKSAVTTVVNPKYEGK
Chain of Integrin beta-1 (Homo sapiens) + Integrin alpha-4 (Homo sapiens) (P13612 whole entry, looked up): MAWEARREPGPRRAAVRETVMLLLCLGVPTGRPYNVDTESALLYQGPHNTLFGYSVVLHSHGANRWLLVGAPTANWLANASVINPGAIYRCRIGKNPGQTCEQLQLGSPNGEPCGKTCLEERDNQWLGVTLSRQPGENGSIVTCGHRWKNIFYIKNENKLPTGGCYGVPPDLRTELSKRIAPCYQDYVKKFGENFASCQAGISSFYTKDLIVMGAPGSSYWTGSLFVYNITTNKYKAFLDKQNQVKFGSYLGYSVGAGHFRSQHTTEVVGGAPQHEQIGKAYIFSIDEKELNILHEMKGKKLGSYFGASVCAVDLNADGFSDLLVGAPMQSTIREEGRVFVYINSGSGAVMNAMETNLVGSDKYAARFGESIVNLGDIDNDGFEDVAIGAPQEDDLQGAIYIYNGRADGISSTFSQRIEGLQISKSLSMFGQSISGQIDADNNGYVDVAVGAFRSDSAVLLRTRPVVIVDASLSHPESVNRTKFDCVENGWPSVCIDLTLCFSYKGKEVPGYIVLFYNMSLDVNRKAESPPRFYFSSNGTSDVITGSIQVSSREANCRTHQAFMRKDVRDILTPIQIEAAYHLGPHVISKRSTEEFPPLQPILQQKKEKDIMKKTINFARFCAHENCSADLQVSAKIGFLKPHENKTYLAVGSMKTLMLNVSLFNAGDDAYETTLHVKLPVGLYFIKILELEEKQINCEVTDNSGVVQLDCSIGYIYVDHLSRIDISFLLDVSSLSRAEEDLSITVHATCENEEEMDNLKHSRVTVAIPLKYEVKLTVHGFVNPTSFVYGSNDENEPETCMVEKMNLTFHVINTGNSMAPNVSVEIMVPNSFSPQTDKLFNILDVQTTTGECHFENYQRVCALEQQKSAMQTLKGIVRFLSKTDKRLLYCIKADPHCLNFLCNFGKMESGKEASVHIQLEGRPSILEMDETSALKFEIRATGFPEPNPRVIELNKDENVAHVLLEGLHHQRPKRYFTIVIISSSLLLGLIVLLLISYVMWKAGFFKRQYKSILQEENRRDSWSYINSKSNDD

Assay [8] in a line: calorie-restriction mimetic ROS inhibitors, yeast – validation compound set, pilot screen (AID 2706;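 active = superoxide response below 65% of plate, a cut near 3 SD across the whole screen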;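 also: yeast exposed to compound for one week at 30 degrees C before staining; 100% = mean of all compound wells on the same plate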). The following applies: S. cerevisiae aging, superoxide DHE fluorescence; at 10 µM; stronger effect = lower value.
The target of assay [9] is Beta-adrenergic receptor kinase 1 (Homo sapiens) (UniProt P25098). Kind of assay: GRK2 binders displacing RNA aptamer, biochemical, validation, human GRK2, bead flow cytometry (AID 488806;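 active = aptamer binding inhibition above 30%, about 3 SD of noise from non-fluorescent compounds; inactive = inhibition at or below 30%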). The settings on record: bead-bound GRK2, FAM-aptamer displacement, at 10 µM, stronger effect = higher value.
Chain of Beta-adrenergic receptor kinase 1 (Homo sapiens) (P25098 whole entry, looked up): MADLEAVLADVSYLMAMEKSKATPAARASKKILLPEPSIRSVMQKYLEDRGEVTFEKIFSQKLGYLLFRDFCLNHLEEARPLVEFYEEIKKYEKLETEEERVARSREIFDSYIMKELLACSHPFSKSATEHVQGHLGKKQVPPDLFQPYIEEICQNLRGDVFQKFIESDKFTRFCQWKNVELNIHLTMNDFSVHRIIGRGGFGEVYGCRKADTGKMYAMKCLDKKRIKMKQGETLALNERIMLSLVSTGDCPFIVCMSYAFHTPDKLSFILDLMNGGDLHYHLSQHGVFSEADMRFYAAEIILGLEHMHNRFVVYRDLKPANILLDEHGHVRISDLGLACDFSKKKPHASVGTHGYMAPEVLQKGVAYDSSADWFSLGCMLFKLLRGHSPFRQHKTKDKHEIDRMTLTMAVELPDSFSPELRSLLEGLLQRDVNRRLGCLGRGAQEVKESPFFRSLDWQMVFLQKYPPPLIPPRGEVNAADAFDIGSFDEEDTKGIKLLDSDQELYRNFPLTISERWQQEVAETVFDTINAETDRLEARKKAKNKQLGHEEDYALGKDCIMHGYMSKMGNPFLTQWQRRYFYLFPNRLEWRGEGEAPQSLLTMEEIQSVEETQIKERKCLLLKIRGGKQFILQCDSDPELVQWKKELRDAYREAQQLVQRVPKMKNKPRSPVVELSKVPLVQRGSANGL
The target in assay [10] is Beta-2 adrenergic receptor (Homo sapiens) (UniProt P07550). Briefly: agonist-induced loss of surface beta2AR – cell-based, FAP fluorogen, flow cytometry, validation set, pilot screen (AID 504459;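 active = percent response above 42, roughly 3 SD of non-fluorescent test compounds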;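 also: agonist-driven loss of surface beta2AR via internalization measured by FAP dye flow cytometry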). The following applies: Am2.2-beta2AR cells, at 10 µM, stronger effect = higher value.
Chain of Beta-2 adrenergic receptor (Homo sapiens) (P07550 whole entry, looked up): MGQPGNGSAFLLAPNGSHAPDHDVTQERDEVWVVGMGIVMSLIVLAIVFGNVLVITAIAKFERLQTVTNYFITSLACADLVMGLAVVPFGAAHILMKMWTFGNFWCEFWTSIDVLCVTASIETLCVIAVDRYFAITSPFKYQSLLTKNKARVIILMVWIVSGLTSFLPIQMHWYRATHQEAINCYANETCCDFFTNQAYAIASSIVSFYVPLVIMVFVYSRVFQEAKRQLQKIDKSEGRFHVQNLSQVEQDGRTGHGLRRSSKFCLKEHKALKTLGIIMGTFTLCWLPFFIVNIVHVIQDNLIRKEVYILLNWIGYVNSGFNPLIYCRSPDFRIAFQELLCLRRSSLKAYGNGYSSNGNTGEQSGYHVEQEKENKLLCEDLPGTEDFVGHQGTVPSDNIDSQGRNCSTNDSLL
For assay [11], the target named is AP-2 complex subunit beta (Homo sapiens) (UniProt P63010). Kind of assay: beta-arrestin/AP2 interaction blockers – biochemical, validation set, GST-AP2 beads, flow cytometry, pilot screen (AID 504541;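 active = inhibition above 54%, about 3 SD of non-fluorescent compounds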;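 also: AP2 carries R879A mutation and is captured from E. coli lysate; bead-bound FITC arrestin peptide fluorescence measuring arrestin peptide binding to AP2; 0% = DMSO wells and 100% = excess unlabeled arrestin peptide control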). The settings on record: FITC arrestin peptide, at 10 µM, stronger effect = higher value, AP2 beta2 appendage fragment, R879A mutant.
Chain of AP-2 complex subunit beta (Homo sapiens) (P63010 whole entry, looked up, the tested form may be a part, one chain of several): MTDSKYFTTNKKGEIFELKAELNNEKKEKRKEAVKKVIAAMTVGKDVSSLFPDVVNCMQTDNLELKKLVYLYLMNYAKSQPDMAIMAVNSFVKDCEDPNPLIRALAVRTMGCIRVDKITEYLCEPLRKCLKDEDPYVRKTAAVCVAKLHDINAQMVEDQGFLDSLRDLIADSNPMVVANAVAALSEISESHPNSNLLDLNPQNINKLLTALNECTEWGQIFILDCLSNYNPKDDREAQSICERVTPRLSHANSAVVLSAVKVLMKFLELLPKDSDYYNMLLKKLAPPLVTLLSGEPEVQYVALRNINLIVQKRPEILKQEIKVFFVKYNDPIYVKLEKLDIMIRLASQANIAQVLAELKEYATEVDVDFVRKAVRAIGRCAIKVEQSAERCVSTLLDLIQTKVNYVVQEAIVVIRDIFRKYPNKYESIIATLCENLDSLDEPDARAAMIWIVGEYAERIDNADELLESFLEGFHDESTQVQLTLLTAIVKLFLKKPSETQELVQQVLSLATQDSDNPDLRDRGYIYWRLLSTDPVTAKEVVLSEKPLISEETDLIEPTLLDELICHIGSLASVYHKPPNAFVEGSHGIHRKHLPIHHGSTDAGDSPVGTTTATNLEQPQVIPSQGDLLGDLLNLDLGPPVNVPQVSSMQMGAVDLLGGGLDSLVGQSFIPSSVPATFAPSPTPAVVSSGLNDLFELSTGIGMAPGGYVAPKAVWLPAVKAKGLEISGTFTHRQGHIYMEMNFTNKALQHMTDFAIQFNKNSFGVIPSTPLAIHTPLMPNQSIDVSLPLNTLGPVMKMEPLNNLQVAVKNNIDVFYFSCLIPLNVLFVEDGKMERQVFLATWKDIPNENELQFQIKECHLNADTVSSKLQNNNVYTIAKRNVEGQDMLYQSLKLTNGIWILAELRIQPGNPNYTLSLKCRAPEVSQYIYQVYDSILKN
Assay [12] in a line: cytosolic pH regulators acting via V-ATPase – S. cerevisiae, pHLuorin, HTS validation (AID 504600; in the data active = response above about 15%;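 also: plate controls were DMSO for no effect and reference compound for full effect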). The settings on record: V-ATPase proton transport, at 10 µM, stronger effect = higher value.
Assay [13] deals with anti-desmoglein-3 scFv antibody binding to human DSG3. Briefly: blockers of pathogenic pemphigus antibody–desmoglein-3 binding – biochemical, validation compound set, bead-based, flow cytometry, pilot screen (AID 588368;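 active = binding below the plate cutoff, the plate median minus 3 SD, with a reading above zero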;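 also: signal is the median channel fluorescence of bead-bound GFP antibody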). The settings on record: Protein G beads, DSG3-Fc, scFv-GFP binding, at 10 µM, stronger effect = lower value.
The nature of assay [14]: Nile Red efflux blockade in pump-expressing yeast – validation compound set, multiplex, phenotypic, pilot screen (AID 588506).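 Also: Nile Red retained in cells so higher fluorescence means more efflux inhibition; 0 = negative control wells and 1 = enniatin B 25 µM full block.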 The following applies: S. cerevisiae pump-expressing triplex, Nile Red efflux flow cytometry; at 10 µM; stronger effect = higher value; the pumps come from Candida albicans.
The target in assay [15] is ATP-binding cassette sub-family B member 6 (Homo sapiens) (UniProt Q9NP58). Briefly: blockers of ABCB6-driven porphyrin uptake – K562-ABCB6 cells, flow cytometry, validation set, pilot screen (AID 588550;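 active = inhibition above the screen-wide mean plus 3 SD, about 51%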;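 also: 0% = DMSO wells and 100% = benzethonium chloride 70 µM positive control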). The following applies: K562-ABCB6 porphyrin accumulation, 1 h, at 10 µM, stronger effect = higher value.
Chain of ATP-binding cassette sub-family B member 6 (Homo sapiens) (Q9NP58 whole entry, looked up): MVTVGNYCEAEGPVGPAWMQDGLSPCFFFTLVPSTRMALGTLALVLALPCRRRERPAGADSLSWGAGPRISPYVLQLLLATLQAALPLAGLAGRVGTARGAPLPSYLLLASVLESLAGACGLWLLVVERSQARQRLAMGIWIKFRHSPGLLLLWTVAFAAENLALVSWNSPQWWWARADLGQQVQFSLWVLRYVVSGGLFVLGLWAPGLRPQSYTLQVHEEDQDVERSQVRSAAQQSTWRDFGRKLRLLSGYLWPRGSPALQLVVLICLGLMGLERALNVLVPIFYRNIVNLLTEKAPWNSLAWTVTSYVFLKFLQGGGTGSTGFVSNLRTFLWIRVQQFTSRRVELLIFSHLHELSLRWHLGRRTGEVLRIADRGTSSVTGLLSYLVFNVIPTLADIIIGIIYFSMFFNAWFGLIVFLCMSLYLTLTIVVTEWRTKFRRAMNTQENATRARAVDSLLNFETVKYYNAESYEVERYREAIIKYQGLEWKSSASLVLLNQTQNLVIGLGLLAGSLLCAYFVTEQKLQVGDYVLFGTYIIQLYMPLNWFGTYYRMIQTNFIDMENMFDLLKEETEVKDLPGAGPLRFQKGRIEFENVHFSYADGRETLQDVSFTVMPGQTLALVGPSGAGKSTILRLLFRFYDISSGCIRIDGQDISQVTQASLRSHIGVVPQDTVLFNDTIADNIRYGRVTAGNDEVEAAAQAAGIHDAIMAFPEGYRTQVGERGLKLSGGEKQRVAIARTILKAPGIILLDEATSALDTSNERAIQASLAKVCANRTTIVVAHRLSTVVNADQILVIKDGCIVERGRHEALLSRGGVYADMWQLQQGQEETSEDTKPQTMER
Assay [16] in a line: AML differentiation inducers, ER-HoxA9 marrow cells – cell-based, GFP/MAC1 double positive, flow cytometry, validation set, primary screen (AID 588685;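 active = differentiation response of at least 50%, scaled between solvent and reference control, from cells with both markers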;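 also: compound exposure lasts four days before antibody staining and flow analysis; 0% = DMSO wells and 100% = 5 µM fulvestrant positive control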). The following applies: stronger effect = higher value, normalized: vehicle 0, fulvestrant 100.

Consider `Cc1cccc(Oc2coc3cc(OC(=O)c4cncc(Br)c4)ccc3c2=O)c1`, for which the percent of DMSO control GFP in assay [1] is 98% (inactive). Further, the GFP response vs DMSO is 111% (inactive) in assay [2] and 126% (inactive) in [4]. The percent response of DMSO control in assay [3] was 95.8% (inactive). The GFP response, % of DMSO in assay [5] was 100% (inactive). In assay [6], this compound registered a double positive events of 64.8%. Moreover, the vesicle binding response in [6] is 224% (inactive). In addition, the inhibition (as a rule, the relative decrease from the control value, in per cent) was -4.52% (inactive) in assay [7], -11.9% (inactive) in assay [11] and 103% (active) in assay [15]. The superoxide response (% of plate) in assay [8] was 78.9% (inactive). Besides, the aptamer binding inhibition in assay [9] is 1% (inactive). Also, the response was 9.93% (inactive) in assay [10] and 1.76% (inactive) in [12]. The binding (% of control) in assay [13] was 99.1% (inactive). Also, the efflux inhibition (fraction of control) in [14] was 0.33 (inactive). For the same compound, in assay [16], the differentiation response is 10.4% (inactive).

In the case of `CCCC(=O)O[C@]1(C(=O)COC(C)=O)CC[C@H]2[C@@H]3C[C@H](F)C4=CC(=O)C=C[C@]4(C)[C@@]3(F)[C@@H](O)C[C@@]21C`, the percent of DMSO control GFP in assay [1] is 96.9% (inactive). Besides, the results for the GFP response vs DMSO in [2] and in assay [4] were 114% (inactive) and 107% (inactive), respectively. Further, the percent response of DMSO control in [3] is 109% (inactive). Further, the GFP response, % of DMSO in [5] is 103% (inactive). The compound also returned a double positive events in assay [6] of 60.2%. Moreover, in [6], the vesicle binding response was 1090% (inactive). Further, the inhibition in [7] is -13.2% (inactive); in [11], 24.1% (inactive); in assay [15], 2% (inactive). In addition, in [8], the superoxide response (% of plate) was 112% (inactive). The aptamer binding inhibition in assay [9] is 3% (inactive). Besides, the response in assay [10] was 4.32% (inactive); in assay [12], -0.33% (inactive). Moreover, in assay [13], the binding (% of control) was 105% (inactive). Moreover, in assay [14], the efflux inhibition (fraction of control) was -0.06 (inactive). For the same compound, the differentiation response in [16] was 1.93% (inactive).

With `COC(=O)CN1C(=S)N(c2ccc(F)cc2)C(=O)C1CC(=O)Nc1ccccc1` (configuration not stated), the percent of DMSO control GFP in [1] is 99.7% (inactive). Besides, the GFP response vs DMSO in assay [2] is 101% (inactive); in assay [4] it was 120% (inactive). For the same compound, the percent response of DMSO control in assay [3] is 102% (inactive). Also, in assay [5], the GFP response, % of DMSO is 118% (inactive). The double positive events in assay [6] is 57.4%. Also, the vesicle binding response in assay [6] is 189% (inactive). The results for the inhibition in assay [7], in assay [11] and in assay [15] were 11.7% (inactive), 0.21% (inactive) and -3% (inactive), respectively. Also, the superoxide response (% of plate) in [8] was 103% (inactive). Moreover, in assay [9], the aptamer binding inhibition is 1% (inactive). Moreover, the response in assay [10] was -25.4% (inactive); in assay [12], 0.96% (inactive). The binding (% of control) in assay [13] was 101% (inactive). The efflux inhibition (fraction of control) in [14] was 0 (inactive). In addition, in assay [16], the differentiation response is -10.9% (inactive).

For the compound `CN1/C(=C\C=Nc2ccccc2)C(C)(C)c2ccccc21`, the percent of DMSO control GFP in [1] was 102% (inactive). Also, the values for the GFP response vs DMSO in assay [2] and in assay [4] were 102% (inactive) and 103% (inactive), respectively. Also, the percent response of DMSO control in assay [3] was 98.3% (inactive). For the same compound, the GFP response, % of DMSO in [5] is 113% (inactive). Moreover, in [6], the double positive events is 61.9%. In addition, the vesicle binding response in assay [6] was 196% (inactive). Moreover, the superoxide response (% of plate) in assay [8] is 101% (inactive). For the same compound, the aptamer binding inhibition in assay [9] was -1% (inactive). For the same compound, the response in [10] is -50.9% (inactive); in [12] it was 0.09% (inactive). The inhibition in assay [11] was 11.8% (inactive). Moreover, the binding (% of control) in assay [13] is 116% (inactive). The efflux inhibition (fraction of control) in [14] is 0 (inactive). For the same compound, in [16], the differentiation response is 2.89% (inactive).

`Cc1ccccc1C(=O)Oc1ccc(Sc2ccc(O)cc2)cc1`: the percent of DMSO control GFP in assay [1] was 103% (inactive). Also, the GFP response vs DMSO in [2] is 99.3% (inactive); in assay [4], 113% (inactive). Also, the percent response of DMSO control in assay [3] is 100% (inactive). The GFP response, % of DMSO in assay [5] is 100% (inactive). Also, in assay [6], the double positive events came to 62.4%. Also, the vesicle binding response in assay [6] was 255% (inactive). Moreover, the inhibition in [7] is 0.58% (inactive); in [11] it was -5.67% (inactive); in assay [15], -7% (inactive). Moreover, the superoxide response (% of plate) in assay [8] is 94.1% (inactive). Besides, the aptamer binding inhibition in [9] was 0% (inactive). In addition, the response is -4.72% (inactive) in assay [10] and 1.54% (inactive) in [12]. In assay [13], the binding (% of control) is 97.6% (inactive). Besides, the efflux inhibition (fraction of control) in assay [14] is 0.02 (inactive). In addition, the differentiation response in [16] is -1.71% (inactive).

Regarding `COc1ccccc1C(O)c1nccn1C` (configuration not stated), in assay [1], the percent of DMSO control GFP is 92% (inactive). In addition, the GFP response vs DMSO in assay [2] was 127% (inactive); in assay [4], 79.8% (inactive). Further, the percent response of DMSO control in [3] was 106% (inactive). Also, the GFP response, % of DMSO in assay [5] was 93.1% (inactive). This compound also gave a double positive events in [6] of 76.2%. Moreover, in assay [6], the vesicle binding response was 282% (inactive). For the same compound, the inhibition was 17.1% (inactive) in assay [7], 0.35% (inactive) in [11] and 11% (inactive) in assay [15]. In addition, in assay [8], the superoxide response (% of plate) is 81.3% (inactive). For the same compound, the aptamer binding inhibition in assay [9] is 4% (inactive). Also, the response in [10] is -3.43% (inactive); in assay [12], 24.9% (active). Besides, the binding (% of control) in assay [13] was 104% (inactive). In assay [14], the efflux inhibition (fraction of control) was -0.35 (inactive). In addition, the differentiation response in assay [16] is -7.37% (inactive).

Turning to `COc1cc(OC)c(-c2nc3cnccc3n2C)cc1OC`, the percent of DMSO control GFP in assay [1] is 104% (inactive). For the same compound, the GFP response vs DMSO is 100% (inactive) in assay [2] and 103% (inactive) in assay [4]. Moreover, the percent response of DMSO control in assay [3] was 115% (inactive). In assay [5], the GFP response, % of DMSO is 102% (inactive). In assay [6], this compound registered a double positive events of 61.8%. Also, the vesicle binding response in assay [6] is 192% (inactive). For the same compound, the inhibition in assay [7] is -4.6% (inactive); in assay [11], -2.31% (inactive); in [15], -11% (inactive). Also, the superoxide response (% of plate) in [8] is 97% (inactive). The aptamer binding inhibition in assay [9] was 0% (inactive). Also, the response in assay [10] is -4.1% (inactive); in assay [12], 4.97% (inactive). Moreover, in assay [13], the binding (% of control) was 97.6% (inactive). Also, the efflux inhibition (fraction of control) in assay [14] is -0.01 (inactive). Moreover, in assay [16], the differentiation response was 3.18% (inactive).
